About 83,000 compounds went through this panel and 20% of them were active in at least one assay; those are over-represented in the sample as a whole.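 Plates (96-well) were seeded with cells, treated with compound at one concentration, and incubated for 48 hours before percent growth was determined.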 Values without a mark were called inactive. Calls of active or inactive are those of the source. How the source made its calls: active means growth percent below 10; inactive means the rest.

Holding throughout (assay): NCI-60 one-dose screen, 48 h (100 = growth as untreated, 0 = no growth, -100 = all killed)
One assay concerns HCT-15 colon. The following applies: 10 µM unless noted.
In a further assay the test system is HT29 colon. The following applies: 10 µM unless noted.
The subject of a further assay is SNB-75 CNS. The following applies: 10 µM unless noted.
The next assay has as its system SNB-19 CNS. The following applies: 10 µM unless noted.
The test system of another assay is U251 CNS. The conditions noted are these: 10 µM unless noted.
The next assay concerns PC-3 prostate. The following applies: 10 µM unless noted.
For the next assay, the system named is SK-MEL-5 melanoma. The conditions noted are these: 10 µM unless noted.
In a further assay the test system is UACC-62 melanoma. The following applies: 10 µM unless noted.
In another assay the test system is LOX IMVI melanoma. The following applies: 10 µM unless noted.
In another assay the test system is SK-MEL-28 melanoma. The conditions noted are these: 10 µM unless noted.
The subject of a further assay is SK-MEL-2 melanoma. The following applies: 10 µM.
In another assay the test system is EKVX NSCLC. The following applies: 10 µM unless noted.
Another assay concerns SN12C renal. The following applies: 10 µM unless noted.
In the next assay the test system is UO-31 renal. The following applies: 10 µM unless noted.
The next assay relates to TK-10 renal. The following applies: 10 µM unless noted.
In the next assay the test system is ACHN renal. The following applies: 10 µM unless noted.
Another assay relates to CAKI-1 renal. The conditions noted are these: 10 µM unless noted.
The subject of another assay is A498 renal. The following applies: 10 µM unless noted.
For the next assay, the system named is CCRF-CEM leukemia. The following applies: 10 µM unless noted.
The subject of the next assay is MOLT-4 leukemia. The following applies: 10 µM unless noted.

In the case of `CCc1nc2cc(/C=C/C(=O)NO)c(F)cc2c(=O)n1CCc1ccccc1`, the growth is 25.9% in the assay with HCT-15 colon; 13.2% in the assay with HT29 colon; 29.3% with SNB-75 CNS; 19.7% in the assay on SNB-19 CNS; 1.61% (active) with U251 CNS; 16.9% in the assay with PC-3 prostate. Also, the growth is -10.1% (active) in the assay with SK-MEL-5 melanoma; -33.5% (active) with UACC-62 melanoma; -57.8% (active) with LOX IMVI melanoma; 20.3% in the assay on SK-MEL-28 melanoma; 35% with SK-MEL-2 melanoma; 20.6% in the assay with EKVX NSCLC. Further, the growth is 3.45% (active) with SN12C renal; -28.7% (active) in the assay with UO-31 renal; -5.84% (active) in the assay with TK-10 renal; 1.28% (active) in the assay with ACHN renal; -1.21% (active) in the assay on CAKI-1 renal; -16.5% (active) in the assay with A498 renal. Further, the growth was 2.77% (active) in the assay on CCRF-CEM leukemia and -2.57% (active) in the assay with MOLT-4 leukemia.

Regarding `COc1cc(C(=O)NNC(=O)c2ccc(NC(=O)CCl)cc2)cc(OC)c1OC`, the growth in the assay on HCT-15 colon was 86.4%; in the assay on HT29 colon, 60.5%; in the assay with SNB-75 CNS it was 87.4%; in the assay with SNB-19 CNS it was 88.9%; with U251 CNS it was 11.1%; with PC-3 prostate it was 66.1%. Besides, the growth in the assay on SK-MEL-5 melanoma is 77.9%; with UACC-62 melanoma, 66.9%; with LOX IMVI melanoma, 28.9%; in the assay with SK-MEL-28 melanoma, 86.9%; in the assay with SK-MEL-2 melanoma, 80.7%; in the assay with EKVX NSCLC, 92.4%. Besides, the growth in the assay on SN12C renal was 65.9%; with UO-31 renal it was 80.1%; in the assay with TK-10 renal, 107%; in the assay on ACHN renal it was 89.8%; in the assay with CAKI-1 renal, 98.2%; in the assay with A498 renal, 85.9%. Also, the growth in the assay on CCRF-CEM leukemia is 33%; with MOLT-4 leukemia, 57.2%.

With `N#Cc1c(-c2ccc(C(F)(F)F)cc2)c(F)c(NCCC2CCC(O)C2)n2c1nc1ccccc12` (centres undefined), the growth with HCT-15 colon is 49.6%; with HT29 colon it was 17.8%; in the assay with SNB-75 CNS it was 68%; in the assay on SNB-19 CNS it was 78.3%; in the assay with U251 CNS it was 61.4%; in the assay on PC-3 prostate, 37.8%. The growth in the assay with SK-MEL-5 melanoma is 61.8%; in the assay with UACC-62 melanoma it was 72.7%; in the assay on LOX IMVI melanoma, 6.38% (active); with SK-MEL-28 melanoma, 61.8%; with SK-MEL-2 melanoma it was 101%; with EKVX NSCLC it was 43.8%. Further, the growth with SN12C renal is 49.1%; in the assay with UO-31 renal it was 52.6%; in the assay on TK-10 renal, 83.6%; in the assay on ACHN renal, 61.2%; in the assay on CAKI-1 renal, 26.6%; in the assay on A498 renal it was 35.4%. Also, the growth with CCRF-CEM leukemia is 17.9%; in the assay with MOLT-4 leukemia, 45.9%.

For `Cc1ccc(-c2nc3ccc(Cl)cn3c2NC2CCCCC2)o1`, the growth in the assay on HCT-15 colon was 66.8%; in the assay with HT29 colon, 48.4%; in the assay with SNB-75 CNS, 83.5%; with SNB-19 CNS, 97.4%; in the assay on U251 CNS it was 86.8%; with PC-3 prostate it was 45.4%. Further, the growth was 66.4% in the assay on SK-MEL-5 melanoma; 72.4% with UACC-62 melanoma; 103% in the assay with LOX IMVI melanoma; 100% in the assay with SK-MEL-28 melanoma; 88.9% with SK-MEL-2 melanoma; 80.7% in the assay on EKVX NSCLC. In addition, the growth in the assay on SN12C renal was 87.3%; in the assay with UO-31 renal it was 58.5%; in the assay on TK-10 renal, 87.9%; in the assay on ACHN renal, 83.1%; in the assay on CAKI-1 renal, 60.6%; in the assay on A498 renal, 53.3%. For the same compound, the growth with CCRF-CEM leukemia was 79.8%; in the assay with MOLT-4 leukemia, 43.4%.

`C=C1C(=O)O[C@H]2[C@H]1CC/C(C=Nc1c(N)cc(C(F)(F)F)cc1C(F)(F)F)=C\CC[C@@]1(C)O[C@@H]21`: the growth was -31.1% (active) with HCT-15 colon; -15.2% (active) in the assay with HT29 colon; 48.6% in the assay with SNB-75 CNS; 36.8% in the assay on SNB-19 CNS; 8.57% (active) in the assay with U251 CNS; -12.8% (active) in the assay on PC-3 prostate. Further, the growth is -43.6% (active) with SK-MEL-5 melanoma; -57.1% (active) in the assay with UACC-62 melanoma; -87.5% (active) in the assay with LOX IMVI melanoma; -17.2% (active) in the assay on SK-MEL-28 melanoma; -39.1% (active) in the assay on SK-MEL-2 melanoma; -36.2% (active) in the assay on EKVX NSCLC. For the same compound, the growth was -43.2% (active) in the assay with SN12C renal; -89.8% (active) in the assay on UO-31 renal; -41% (active) in the assay with TK-10 renal; -89.4% (active) in the assay on ACHN renal; -59.3% (active) in the assay with CAKI-1 renal; 34.8% in the assay on A498 renal. For the same compound, the growth with CCRF-CEM leukemia was 4.15% (active); with MOLT-4 leukemia it was -13.5% (active).

`CC(C)n1c(NCCc2ccc(O)c(O)c2)nc2c1c(=O)n(C)c(=O)n2C`: the growth with HCT-15 colon is 98.8%; in the assay with HT29 colon, 98.1%; in the assay with SNB-75 CNS, 80.2%; in the assay on SNB-19 CNS, 101%; in the assay with U251 CNS, 97.5%; in the assay on PC-3 prostate, 89.3%. For the same compound, the growth with SK-MEL-5 melanoma is 92.8%; in the assay on UACC-62 melanoma, 94.4%; in the assay with LOX IMVI melanoma, 95.2%; in the assay with SK-MEL-28 melanoma it was 102%; in the assay on SK-MEL-2 melanoma, 107%; in the assay with EKVX NSCLC, 101%. Moreover, the growth in the assay on SN12C renal was 98.4%; in the assay with UO-31 renal, 87.3%; in the assay with TK-10 renal, 84.6%; in the assay with ACHN renal it was 99.3%; with CAKI-1 renal it was 88.1%; with CCRF-CEM leukemia, 99.6%. In the assay with MOLT-4 leukemia, the growth is 105%.

For `CC(C)(C)CC(C)(C)Nc1c(-c2c(O)c3ccccc3oc2=O)nc2c(Cl)cc(C(F)(F)F)cn12`, the growth with HCT-15 colon is 107%; in the assay with HT29 colon, 105%; in the assay with SNB-75 CNS it was 85.7%; in the assay on SNB-19 CNS, 101%; with U251 CNS, 101%; with PC-3 prostate it was 79.6%. For the same compound, the growth in the assay with SK-MEL-5 melanoma was 97.8%; in the assay on UACC-62 melanoma, 93.4%; in the assay on LOX IMVI melanoma, 98.1%; with SK-MEL-28 melanoma it was 113%; in the assay on SK-MEL-2 melanoma it was 102%; in the assay on EKVX NSCLC, 97.3%. Also, the growth in the assay on SN12C renal is 91.6%; in the assay with UO-31 renal it was 70.7%; with TK-10 renal, 96.4%; in the assay with ACHN renal, 97.3%; in the assay on CAKI-1 renal, 87.6%; in the assay on A498 renal, 62%. In addition, the growth in the assay with CCRF-CEM leukemia was 89.1%; in the assay with MOLT-4 leukemia it was 82.6%.

Regarding `CCc1nc2ccc(Cc3ccc(C(=O)NO)cc3)cc2c(=O)n1CCc1ccccc1`, the growth in the assay on HCT-15 colon was -43.2% (active); with HT29 colon, -40.8% (active); in the assay on SNB-75 CNS it was -20.8% (active); in the assay with SNB-19 CNS, -44.9% (active); in the assay with U251 CNS it was -71.4% (active); in the assay with PC-3 prostate it was -66.5% (active). The growth is -65.6% (active) with SK-MEL-5 melanoma; -57.7% (active) in the assay on UACC-62 melanoma; -76.2% (active) with LOX IMVI melanoma; -36% (active) with SK-MEL-28 melanoma; -33.4% (active) in the assay on SK-MEL-2 melanoma; -23.3% (active) in the assay on EKVX NSCLC. The growth was -20.5% (active) with SN12C renal; -63.4% (active) in the assay on UO-31 renal; -29.7% (active) in the assay on TK-10 renal; -35.3% (active) in the assay on ACHN renal; -37% (active) in the assay with CAKI-1 renal; -75.9% (active) in the assay on A498 renal. Besides, the growth in the assay on CCRF-CEM leukemia was 2.95% (active); in the assay with MOLT-4 leukemia, -18.7% (active).

(Values after PubChem BioAssay (NCI).)
